Source: PubChem BioAssay
For part of these data: Entries with a potency or affinity are not part of this list. Activity calls are given as the source filed them.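 The calls were made as follows, unless noted: active = calcium signal cut by more than 3 SD below the full-agonist control yet still positive, in both repeats and the earlier primary screen; inactive = the rest.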

Tests used:
[1] = tested on: TRPC4 beta (transient receptor potential cation channel C4), mouse; experiment: activators of mouse TRPC4 channel, confirmation, cell-based, Fluo4 calcium, HEK293 TRPC4beta/mu-opioid, duplicates, 10 µM (AID 2426;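 active = fluorescence ratio normalized to control raised more than 50% in primary screen plus both repeat runs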); details: Fluo4 calcium fluorescence, at 10 µM; active compounds read high
[2] = tested on: transient receptor potential cation channel C4 beta (TRPC4), mouse; experiment: activators of mouse TRPC4 channel, confirmation, cell-based, second round, Fluo4, HEK293 TRPC4beta/mu-opioid, 1 µM (AID 2461;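 active = primary screen active and over 50% activation in each of two duplicate runs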); details: Fluo4 calcium fluorescence, at 1 µM; active compounds read high
[3] = tested on: TRPC4 (transient receptor potential cation channel C4 beta), mouse; experiment: positive allosteric modulators of mouse TRPC4, confirmation, cell-based, second round, Fluo-4, HEK293 TRPC4beta/mu-opioid, 1 µM (AID 2554;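 active = primary screen hit whose fluorescence ratio, in both repeats, exceeds the weak agonist control mean by 3 SD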); details: DAMGO EC20, Fluo-4 calcium flux, at 1 µM; active compounds read high
[4] = tested on: TRPC4 beta (transient receptor potential cation channel C4), mouse; experiment: positive allosteric modulators of mouse TRPC4, confirmation, cell-based, Fluo-4, HEK293 TRPC4beta/mu-opioid (AID 2555;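 active = primary screen hit whose calcium fluorescence ratio, in both repeats, exceeds the weak agonist control mean by 3 SD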); details: DAMGO EC20, Fluo-4 calcium flux, at 10 µM; active compounds read high
[5] = molecular target: Short transient receptor potential channel 4 (Mus musculus) (UniProt Q9QUQ5); experiment: inhibitors of mouse TRPC4 channel, confirmation, cell-based, Fluo4, HEK293 TRPC4beta/mu-opioid (AID 2636); details: DAMGO, Fluo4 calcium flux, at 10 µM; active compounds read high
[6] = molecular target: Short transient receptor potential channel 4 (Mus musculus) (UniProt Q9QUQ5); experiment: inhibitors of mouse TRPC4 channel, confirmation, cell-based, second round, Fluo4, HEK293 TRPC4beta/mu-opioid, 1 µM (AID 2637;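 active = calcium signal ratio cut to more than 3 SD under the fully stimulated control mean yet still positive, in both repeats and the primary screen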); details: Fluo4 calcium flux, DAMGO, at 1 µM; active compounds read high
[7] = molecular target: Short transient receptor potential channel 4 (Mus musculus) (UniProt Q9QUQ5); experiment: mouse TRPC4 channel activators, dose response, cell-based, HEK293 TRPC4/mu-opioid, Fluo-4 calcium (AID 434937;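 active = primary screen activator hit with a dose response curve and TRPC4 channel activation at any tested dose; inactive = no activation, no dose response, or not a primary hit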)
[8] = molecular target: Short transient receptor potential channel 4 (Mus musculus) (UniProt Q9QUQ5); experiment: TRPC4 positive allosteric modulators, dose response, cell-based, HEK293 TRPC4/mu-opioid, Fluo-4 calcium, EC20 DAMGO (AID 434941;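 active = earlier screen potentiator hit that boosts the TRPC4 ion channel at some dose, with a dose response; inactive = no potentiation, no dose response, or not a prior hit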;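 also: calcium entry triggered by an EC20 dose of DAMGO at the co-expressed mu-opioid receptor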)
[9] = molecular target: Short transient receptor potential channel 4 (Mus musculus) (UniProt Q9QUQ5); experiment: mouse TRPC4 channel inhibitors, dose response, cell-based, HEK293 TRPC4/mu-opioid, Fluo-4 calcium (AID 434942;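 active = primary screen inhibitor hit that blocks the TRPC4 channel at some tested dose, yielding a dose curve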)
[10] = molecular target: Short transient receptor potential channel 6 (Mus musculus) (UniProt Q61143); experiment: inhibition of mouse TRPC6 channel, confirmation, selectivity assay for TRPC4 inhibitor project, cell-based, HEK293, membrane potential dye, duplicate (AID 434948;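 active = active in primary screen and both duplicates, each dropping signal beyond three positive-control SD with fluorescence still positive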); details: HEK293 TRPC6, membrane potential dye fluorescence, at 10 µM, stimulated with maximal-effect acetylcholine; active compounds read high
[11] = molecular target: Short transient receptor potential channel 6 (Mus musculus) (UniProt Q61143); experiment: activation of mouse TRPC6 channel, confirmation, selectivity assay for TRPC4 activator project, cell-based, HEK293, membrane potential dye, duplicate (AID 434950;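 active = membrane potential signal rise above negative control mean plus 3 SD in both duplicates, also active in the earlier TRPC4 screen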;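 as to activation: 0% = buffer only wells and 100% = acetylcholine maximal-effect wells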); details: HEK293 TRPC6, membrane potential fluorescence, at 10 µM; active compounds read high
[12] = molecular target: Short transient receptor potential channel 6 (Mus musculus) (UniProt Q61143); experiment: TRPC6 potentiation by TRPC4 potentiator hits, confirmation, selectivity assay for TRPC4 potentiator project, HEK293 cells, membrane potential dye, duplicate (AID 434952;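 active = compound raising the membrane signal above positive-control mean plus 3 SD in both repeats, and a primary screen hit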); details: HEK293 TRPC6, membrane potential dye fluorescence, at 10 µM, maximal acetylcholine added after compound; active compounds read high
[13] = molecular target: Short transient receptor potential channel 4 (Mus musculus) (UniProt Q9QUQ5); experiment: calcium flux activators in TRPC4/5HT1a cells, counter-screen for TRPC4 activator project, cell-based, second counter screen, HEK293 TRPC4/5HT1a, Fluo-4 (AID 434977;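 active = calcium signal rise above buffer-control mean plus 5 SD in both duplicates, and also a hit in the primary screen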); details: Fluo-4 calcium flux, at 10 µM; active compounds read high
[14] = calcium flux inhibitors in TRPC4/5HT1a cells, confirmation, counter-screen for TRPC4 inhibitor project, cell-based, second counter screen, HEK293 TRPC4/5HT1a, Fluo-4 (AID 434978;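 active = primary screen active whose calcium signal fell more than 3 SD beyond the full-serotonin control mean in both duplicate plates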;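 also: serotonin given first at submaximal then at maximal dose after compound preincubation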); details: Fluo-4 calcium flux, at 10 µM, serotonin added to trigger calcium flux; active compounds read high
[15] = tested on: TRPC4 (mouse), co-expressed with 5HT1a in HEK293; experiment: calcium flux potentiators in TRPC4/5HT1a cells, confirmation, counter-screen for TRPC4 potentiator project, cell-based, second counter screen, HEK293 TRPC4/5HT1a, Fluo-4 (AID 434979;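 active = signal rise over 3 SD above mean of control wells given weak agonist, in both repeats and first screen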); details: Fluo-4 calcium flux, at 10 µM, serotonin added at its EC20 dose; active compounds read high
[16] = calcium flux activation in mu-opioid HEK293 cells, confirmation, counter-screen for TRPC4 activator project, cell-based, HEK293 mu-opioid receptor line (AID 449723;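 active = hit in primary screen, with calcium signal over 5 SD above buffer well mean in both duplicates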;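 also: counter screen cells carry the mu-opioid receptor alone and lack TRPC4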); details: Fluo-4 calcium fluorescence, at 10 µM; active compounds read high
[17] = calcium flux enhancement in mu-opioid HEK293 cells, confirmation, counter-screen for TRPC4 allosteric potentiator project, cell-based, HEK293 mu-opioid receptor line (AID 449724;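 active = calcium signal rise more than 3 SD above the low-dose agonist control mean, in both duplicate plates and the primary screen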); details: Fluo-4 calcium flux, at 10 µM, compound added before EC20 DAMGO stimulus; active compounds read high

Chain of Short transient receptor potential channel 6 (Mus musculus) (Q61143 whole entry, looked up): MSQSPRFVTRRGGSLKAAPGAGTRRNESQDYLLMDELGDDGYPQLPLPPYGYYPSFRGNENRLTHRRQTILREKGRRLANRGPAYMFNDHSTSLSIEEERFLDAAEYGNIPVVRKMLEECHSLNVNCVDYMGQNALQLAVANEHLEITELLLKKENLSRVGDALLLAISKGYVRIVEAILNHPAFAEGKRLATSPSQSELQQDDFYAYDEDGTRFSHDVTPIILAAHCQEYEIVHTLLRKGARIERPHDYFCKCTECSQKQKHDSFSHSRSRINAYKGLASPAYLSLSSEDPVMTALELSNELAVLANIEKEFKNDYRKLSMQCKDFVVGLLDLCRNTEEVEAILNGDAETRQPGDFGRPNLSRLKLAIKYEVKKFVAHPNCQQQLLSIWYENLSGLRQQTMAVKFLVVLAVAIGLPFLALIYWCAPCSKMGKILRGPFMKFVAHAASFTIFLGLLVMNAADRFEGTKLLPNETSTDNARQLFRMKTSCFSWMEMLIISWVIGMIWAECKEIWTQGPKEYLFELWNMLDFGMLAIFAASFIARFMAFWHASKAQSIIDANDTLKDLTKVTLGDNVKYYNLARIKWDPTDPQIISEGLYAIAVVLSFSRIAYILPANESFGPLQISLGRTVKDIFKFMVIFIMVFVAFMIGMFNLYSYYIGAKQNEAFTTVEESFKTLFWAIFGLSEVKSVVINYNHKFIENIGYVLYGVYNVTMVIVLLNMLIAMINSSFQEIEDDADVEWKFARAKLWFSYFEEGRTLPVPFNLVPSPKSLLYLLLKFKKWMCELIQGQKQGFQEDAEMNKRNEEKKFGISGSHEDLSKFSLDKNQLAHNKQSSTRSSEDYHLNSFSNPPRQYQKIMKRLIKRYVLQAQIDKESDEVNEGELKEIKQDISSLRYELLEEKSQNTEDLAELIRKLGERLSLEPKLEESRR
Chain of Short transient receptor potential channel 4 (Mus musculus) (Q9QUQ5 whole entry, looked up): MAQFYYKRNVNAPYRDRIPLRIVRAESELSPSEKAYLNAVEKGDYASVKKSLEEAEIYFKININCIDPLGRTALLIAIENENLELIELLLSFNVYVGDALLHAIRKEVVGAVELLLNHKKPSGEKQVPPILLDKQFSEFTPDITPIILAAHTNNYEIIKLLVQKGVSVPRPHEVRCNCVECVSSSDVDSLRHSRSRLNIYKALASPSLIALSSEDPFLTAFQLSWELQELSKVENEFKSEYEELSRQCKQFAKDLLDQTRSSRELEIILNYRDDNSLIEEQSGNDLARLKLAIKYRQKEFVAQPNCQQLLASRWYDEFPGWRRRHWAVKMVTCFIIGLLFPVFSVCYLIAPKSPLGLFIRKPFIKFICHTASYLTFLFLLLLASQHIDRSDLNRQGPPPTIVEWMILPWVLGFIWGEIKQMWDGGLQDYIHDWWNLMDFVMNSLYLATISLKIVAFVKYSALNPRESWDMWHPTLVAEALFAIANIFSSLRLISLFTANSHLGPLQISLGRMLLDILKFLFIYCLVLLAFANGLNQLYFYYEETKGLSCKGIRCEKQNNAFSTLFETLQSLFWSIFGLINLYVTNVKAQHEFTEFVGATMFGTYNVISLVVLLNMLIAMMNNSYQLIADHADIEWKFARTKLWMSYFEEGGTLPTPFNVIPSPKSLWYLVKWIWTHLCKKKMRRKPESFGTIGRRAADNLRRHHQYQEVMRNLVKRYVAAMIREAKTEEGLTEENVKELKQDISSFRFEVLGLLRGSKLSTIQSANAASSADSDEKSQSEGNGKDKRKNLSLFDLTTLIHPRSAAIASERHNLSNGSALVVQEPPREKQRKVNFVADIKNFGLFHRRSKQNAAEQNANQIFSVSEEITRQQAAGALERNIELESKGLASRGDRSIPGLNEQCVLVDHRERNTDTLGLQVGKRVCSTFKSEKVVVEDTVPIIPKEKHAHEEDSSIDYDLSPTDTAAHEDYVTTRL

Cc1oc(-c2cccc(F)c2)nc1CN(Cc1ccccc1)C[C@@H]1CCC(=O)N1
inactive: outcome [1] | outcome [2] | outcome [3] | outcome [4] | outcome [5] | outcome [6] | outcome [7] | outcome [8] | outcome [9] | outcome [10] | outcome [11] | outcome [12] | outcome [13] | outcome [14] | outcome [15] | outcome [16] | outcome [17]

Cc1cc(Br)ccc1OCCN1CCCC1
inactive: outcome [1] | outcome [2] | outcome [4] | outcome [5] | outcome [6] | outcome [7] | outcome [8] | outcome [9] | outcome [10] | outcome [11] | outcome [12] | outcome [13] | outcome [14] | outcome [16] | outcome [17]
active: potentiation [3] 12% | potentiation [15] 7.25%

c1ccc(Cn2nnc3cnccc32)cc1
inactive: outcome [1] | outcome [2] | outcome [3] | outcome [4] | outcome [6] | outcome [7] | outcome [8] | outcome [9] | outcome [10] | outcome [11] | outcome [12] | outcome [13] | outcome [14] | outcome [15] | outcome [16] | outcome [17]
active: inhibition [5] 65%

O=C(c1coc2ccc(O)c(CN3CCOCC3)c12)C1CC1
inactive: outcome [1] | outcome [2] | outcome [3] | outcome [4] | outcome [5] | outcome [6] | outcome [7] | outcome [8] | outcome [9] | outcome [10] | outcome [11] | outcome [12] | outcome [13] | outcome [14] | outcome [15] | outcome [16] | outcome [17]

CC(=O)N1CC(c2ccccc2)C(c2ccc(Cl)cc2)=N1 (stereo not given)
inactive: outcome [1] | outcome [2] | outcome [3] | outcome [4] | outcome [5] | outcome [6] | outcome [7] | outcome [8] | outcome [9] | outcome [10] | outcome [11] | outcome [12] | outcome [13] | outcome [14] | outcome [15] | outcome [16] | outcome [17]

C/C(N)=C(/C#N)C(=O)COC(=O)C1CCC(C(C)(C)C)CC1 (stereo not given)
inactive: outcome [1] | outcome [2] | outcome [3] | outcome [4] | outcome [5] | outcome [6] | outcome [7] | outcome [8] | outcome [9] | outcome [10] | outcome [11] | outcome [12] | outcome [13] | outcome [14] | outcome [15] | outcome [16] | outcome [17]

COc1ccccc1-c1cc(-c2ccccc2)nc(=O)[nH]1
active: potentiation [4] 22% | potentiation [15] 51.2%
inactive: outcome [1] | outcome [2] | outcome [3] | outcome [5] | outcome [6] | outcome [7] | outcome [8] | outcome [9] | outcome [10] | outcome [11] | outcome [12] | outcome [13] | outcome [14] | outcome [16] | outcome [17]

Cc1ccc(C)c(N(CC(=O)NC2CCCC2)C(=O)c2csnn2)c1
inactive: outcome [1] | outcome [2] | outcome [3] | outcome [4] | outcome [5] | outcome [6] | outcome [7] | outcome [8] | outcome [9] | outcome [10] | outcome [12] | outcome [13] | outcome [14] | outcome [15] | outcome [16] | outcome [17]
active: activation [11] 30%

CCOC(=O)c1c(-c2ccc(OC)cc2)oc2ccc(O)cc12
inactive: outcome [1] | outcome [2] | outcome [3] | outcome [4] | outcome [5] | outcome [6] | outcome [7] | outcome [8] | outcome [9] | outcome [10] | outcome [11] | outcome [12] | outcome [13] | outcome [14] | outcome [15] | outcome [16] | outcome [17]

CC(C)Oc1ccccc1C1CC(=O)Nc2cc3c(cc21)OCCO3 (stereo not given)
inactive: outcome [1] | outcome [2] | outcome [3] | outcome [5] | outcome [6] | outcome [7] | outcome [8] | outcome [9] | outcome [10] | outcome [11] | outcome [12] | outcome [13] | outcome [14] | outcome [16] | outcome [17]
active: potentiation [4] 44% | potentiation [15] 96.2%

O=C(c1ccc([N+](=O)[O-])s1)N1CCCc2ccccc21
inactive: outcome [1] | outcome [2] | outcome [3] | outcome [4] | outcome [5] | outcome [6] | outcome [7] | outcome [8] | outcome [9] | outcome [10] | outcome [11] | outcome [12] | outcome [13] | outcome [14] | outcome [15] | outcome [16] | outcome [17]

c1ccc(Nc2c3c(nc4ccccc24)CCC3)cc1
inactive: outcome [1] | outcome [2] | outcome [3] | outcome [4] | outcome [5] | outcome [6] | outcome [7] | outcome [8] | outcome [9] | outcome [10] | outcome [11] | outcome [12] | outcome [13] | outcome [14] | outcome [15] | outcome [16] | outcome [17]

O=C1CCCC(=O)N1c1ccc(N2CCN(c3ccc([N+](=O)[O-])cc3)CC2)c([N+](=O)[O-])c1
inactive: outcome [1] | outcome [2] | outcome [3] | outcome [5] | outcome [6] | outcome [7] | outcome [8] | outcome [9] | outcome [10] | outcome [11] | outcome [12] | outcome [13] | outcome [14] | outcome [16] | outcome [17]
active: potentiation [4] 11% | potentiation [15] 14.9%

COc1cccc(OCCOCCNCCO)c1
active: activation [11] 33.5%
inactive: outcome [1] | outcome [2] | outcome [3] | outcome [4] | outcome [5] | outcome [6] | outcome [7] | outcome [8] | outcome [9] | outcome [10] | outcome [12] | outcome [13] | outcome [14] | outcome [15] | outcome [16] | outcome [17]

CN(C)CCCn1c(=O)n(CCc2ccccc2)c(=O)c2c3c(sc21)CCCCC3
inactive: outcome [1] | outcome [2] | outcome [3] | outcome [4] | outcome [5] | outcome [6] | outcome [7] | outcome [8] | outcome [9] | outcome [10] | outcome [11] | outcome [12] | outcome [13] | outcome [14] | outcome [15] | outcome [16] | outcome [17]
